Rac1 wt GTP bind – alters GTP binding to wildtype human Rac1; P63000; GST-Rac1 beads, fluorescent GTP binding, flow cytometry; actives lie on both sides; 0 = cold GTP competed, 100 = untreated; GTP binding activity (% of control), % at 10 µM; 0.27% of 190,000 active;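 active = GTP binding activity at least 20 points away from the 100% control level, either lower or higher; inconclusive = compound flagged as likely green fluorescent, judged across all proteins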
Rab7 wt modul – modulators of GTP binding to dog Rab7 wildtype GTPase. 0.055% of 190,000 active. GTP binding activity (percent of control), % at 10 µM. GST-Rab7 beads, fluorescent GTP binding, flow cytometry; actives lie on both sides; untreated = 100%, excess cold GTP = 0%. AID 758;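 active = fluorescent GTP binding to Rab7 beads changed by at least 20 points from the 100% baseline, either direction, mostly lower; inconclusive = compound itself probably fluorescent, or too few beads counted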;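 also: median green fluorescence of bound Bodipy-FL-GTP per Rab7 bead population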
HRas wt GTP bind – modulators of GTP binding to human HRas wildtype. AID 759. 0.14% of 190,000 active. GTP binding activity, % at 10 µM. P01112. GST-Ras wt beads, Bodipy-FL-GTP binding, flow cytometry; actives lie on both sides;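 active = GTP binding activity at least 20% away from the 100% baseline, either lowered as inhibitor or raised as activator; inconclusive = flagged as likely green fluorescent, judged across all proteins in the well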
Target sequence (P01112 whole entry, looked up): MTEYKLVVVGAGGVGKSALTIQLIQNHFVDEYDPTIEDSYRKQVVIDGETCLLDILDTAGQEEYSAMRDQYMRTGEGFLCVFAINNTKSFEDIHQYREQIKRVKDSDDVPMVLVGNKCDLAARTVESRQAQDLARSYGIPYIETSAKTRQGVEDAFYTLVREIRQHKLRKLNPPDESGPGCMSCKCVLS
Rab2 wt GTP – changes GTP binding to wildtype dog Rab2A, up or down. P61105. GST-Rab2 wt beads, Bodipy-GTP binding, flow cytometry. GTP binding activity, % at 10 µM. 0.19% of 190,000 active. AID 760;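 active = GTP binding activity at least 20 points away from 100%, either lowered or raised; inconclusive = signal likely due to the compound's own green fluorescence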
Cdc42 wt GTP – human Cdc42 wildtype GTP binding change, either direction; GST-Cdc42 beads, Bodipy-GTP binding, flow cytometry; actives lie on both sides; percent activity (GTP binding), % at 10 µM; P60953; 0.2% of 190,000 active;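 active = percent activity GTP binding at least 20 points away from the 100% baseline, either down as inhibitor or up as activator; inconclusive = compound flagged as likely green fluorescent from well-wide comparison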;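 also: median bead fluorescence of bound Bodipy-FL-GTP at 100 nM; below 100% means less GTP binding so inhibitor and above means activator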
Target sequence (P60953 whole entry, looked up): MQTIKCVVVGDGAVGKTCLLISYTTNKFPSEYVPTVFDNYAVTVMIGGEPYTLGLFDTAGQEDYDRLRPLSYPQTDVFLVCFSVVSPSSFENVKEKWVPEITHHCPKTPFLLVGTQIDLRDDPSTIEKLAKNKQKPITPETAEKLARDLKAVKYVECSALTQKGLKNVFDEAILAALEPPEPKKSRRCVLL
Rac1 act GTP bind – modulators of GTP binding to human Rac1 activated mutant; P63000; GST-Rac1 activated beads, fluorescent GTP binding, flow cytometry; actives lie on both sides; 100% means binding = to untreated wells; percent activity (GTP binding), % at 10 µM; 0.11% of 190,000 active; AID 764;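 active = GTP binding at least 20 percentage points away from the 100% baseline, in either direction, so actives lie on both sides; inconclusive = Compound likely fluorescent itself, or too few beads counted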
Numbers stand for hits; 0 = inactive; ? = inconclusive; - = not tested or not shown; [ ] = remark or other dose. Most compounds without a hit are left out; they make up all but 0.4% or so of the library.

SMILES	Rac1 wt GTP bind	Rab7 wt modul	HRas wt GTP bind	Rab2 wt GTP	Cdc42 wt GTP	Rac1 act GTP bind
O=S1(=O)N=C(N(CCO)/N=C/c2ccccc2)c2ccccc21	70	0	72	70	71	0
COc1cccc(C2CC(c3ccccc3)Nc3ncnn32)c1 (stereo unspecified)	123.0[activator]	0	0	0	0	0
COc1cc2[nH]c(=S)nc(NCc3cccs3)c2cc1OC	60	0	63	66	61	0
CN1CCN(S(=O)(=O)c2cccc(C(=O)Nc3sc4c(c3C(N)=O)CCCC4)c2)CC1	72	0	0	77	79	0
C/C(=N\Nc1ccc(S(N)(=O)=O)cc1[N+](=O)[O-])c1ccc2c(c1)OCO2	76	0	0	0	0	0
N#C/C(=C\c1ccncc1)c1nc2ccccc2[nH]1	31	26	43	42	41	35
COc1cc2[nH]c(=S)nc(NCCc3ccc(C)cc3)c2cc1OC	49	69	54	49	45	65
CCC(=O)NC(=S)NNC(=O)COc1ccc(Br)cc1	0	0	0	0	0	0
COc1ccc(C(=O)C2CCCN(Cc3cccc4c3OCO4)C2)cc1OC (stereo unspecified)	0	0	0	0	0	0
Cc1ccc(NC(=O)/C(Cl)=C/c2ccccc2)cc1C	0	0	0	0	0	0
O=C(COC(=O)/C=C/c1cccc([N+](=O)[O-])c1)NCc1ccc2c(c1)OCO2	0	0	0	0	0	79
Cn1c(NCc2ccccc2)nc2c1c(=O)n(Cc1ccc(Br)cc1)c(=O)n2C	0	0	0	0	0	0
N/C(=N\OC(=O)Oc1ccccc1)c1cccc([N+](=O)[O-])c1	0	0	0	0	0	0
CC(=O)c1ccc(NC(=O)C(=O)c2cn(CC(=O)N3CCCCC3)c3ccccc23)cc1	0	0	0	0	0	0
Nc1c([N+](=O)[O-])cc(-c2cnc[nH]2)cc1[N+](=O)[O-]	0	0	78	77	77	0
COc1cc(C(C)=O)ccc1Oc1ncnc2c1cnn2-c1ccc(F)cc1	0	0	0	0	0	0
COc1cccc(C2CC(c3ccccc3OC)n3ncnc3N2)c1 (stereo unspecified)	0	0	0	0	0	0
O=C(O)c1cccnc1SCc1cccc(Cl)c1	129[activator]	124[activator]	125[activator]	132[activator]	131[activator]	127[activator]
O=C(CCc1nc2ccccc2[nH]c1=O)OCC(=O)N1CCc2ccccc21	130[activator]	0	0	0	0	0
Cc1cccc(NC(=O)CN2C(=O)N/C(=C/c3ccc(-c4cccc(C(=O)O)c4C)o3)C2=O)c1	0	0	0	0	0	0
Cc1ccc(C(=O)N/C(=C/c2ccccc2)C(=O)NCC2CCCO2)cc1 (stereo unspecified)	0	0	0	0	0	0
CC(C)CN(C)Cc1c(C(=O)N2CCc3ccccc3C2)nc2ccc(Cl)cn12	0	0	0	0	0	0
CCOC(=O)c1ccc(Nc2nc(C(=O)OCC)nc3ccccc23)cc1	0	0	73	73	69	0
Cc1nc(C)n(CC(=O)N2CCCC(C(=O)c3cccc4ccccc34)C2)n1 (stereo unspecified)	0	0	0	0	0	0
C(=N\Nc1nn2cnnc2c2ccccc12)/c1ccco1	0	0	75	72	77	0
SMILES	Rac1 wt GTP bind	Rab7 wt modul	HRas wt GTP bind	Rab2 wt GTP	Cdc42 wt GTP	Rac1 act GTP bind
CC(C)CNS(=O)(=O)c1ccc(CCC(=O)Nc2ccc3c(c2)OCO3)cc1	0	0	0	0	0	0
C=CCSc1nc(N)c(C#N)c(-c2ccc(C)cc2)c1C#N	78.0	0	0	0	78.0	0
C=CC[n+]1ccc(/C=C2\C=Cc3cc(C)ccc3N2CC)c2ccccc21	0	0	0	0	0	0
COc1cc2c(cc1OC)-c1cc(NC3CCCCCCC3)nc(=O)n1CC2	0	0	77	0	77	0
Clc1cnc(N/N=C/c2ccco2)c(Cl)c1	0	0	0	0	0	0
Cc1nc2ccccn2c1-c1csc(Nc2cccc(O)c2)n1	75	0	0	0	0	0
COc1cc(NC2c3ccccc3C(=O)N2c2ccc(C)cn2)cc(OC)c1OC (stereo unspecified)	0	0	0	0	0	0
O=C(O)c1cccc(NC(=S)N/N=C/c2ccccc2OCc2ccc(Br)cc2)c1	0	0	0	0	0	0
COCCCNc1c2c3c(cccc3[nH]c1=O)C(=O)c1ccccc1-2	0	0	0	0	0	0
O=c1cc(N2CCc3ccccc3C2)[nH]c(=O)n1-c1ccc(Cl)cc1	121.0[activator]	0	0	0	0	0
COc1cc2[nH]c(=S)nc(NCCC(C)C)c2cc1OC	52	0	64	59	56	71
O=C(COC(=O)c1cc2ccccc2o1)c1ccccc1	0	0	0	0	0	0
O=C(NC1CCCCC1)C(c1ccco1)N(Cc1ccco1)C(=O)c1ccco1 (stereo unspecified)	0	0	64	0	0	0
CCn1cc(C(=O)O)c(=O)c2cc(F)c(N/N=C/c3ccccc3[N+](=O)[O-])cc21	64	77	63	58	0	78
COc1ccc(C2=Nn3c(nnc3-c3ccccc3)SC2)cc1OC	78.0	0	0	0	0	0
CCOC(=O)C1=NN(c2ccc(C)cc2)CC1C(=O)OC (stereo unspecified)	123[activator]	0	0	0	0	0
Cc1nc2nc(SCC(=O)NCc3ccco3)nn2c(C)c1Cc1c(F)cccc1Cl	0	0	0	0	0	0
CC(=O)c1cccc(N(C(=O)CNC(=O)c2ccco2)C(C(=O)NCc2ccco2)c2ccccc2)c1 (stereo unspecified)	0	0	0	0	0	0
CCOC(=O)N1CCN(C(=O)CCc2ccc(S(=O)(=O)NCCc3ccccc3)cc2)CC1	29	20	37	32	33	32
COc1ccc(-c2cnc[nH]2)cc1	0	0	0	0	0	0
O=C(Nc1ccc(Cl)cc1)/C(=C/c1ccc([N+](=O)[O-])cc1)c1nc2ccccc2s1	0	0	0	0	0	0
Cc1nc2nc(SCC(=O)O)nn2c(C)c1Cc1c(F)cccc1Cl	78.0	0	78.0	73.0	72.0	70.0
Cc1ccc(-c2csc(NC(=O)CCNC(=O)c3ccccc3Cl)n2)cc1	0	0	0	0	0	0
COc1ccc(CC(=O)c2ccccc2C(=O)O)cc1	143.0[activator]	125.0[activator]	126.0[activator]	130.0[activator]	140.0[activator]	131.0[activator]
